# Assay results reported in PubChem BioAssay.
# Activity calls are given as the source filed them.
# Experiments:
# [1] = system: Wnt5a (protein binding on small-molecule microarray); experiment: small molecules binding Wnt5a protein – biophysical, small-molecule microarray, 635/667 nm fluorescence, primary screen (AID 1142); conditions: 635 nm fluorescence, higher = more signal;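 further: fluorescence read at 667 nm with signal to noise per printed feature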
# [2] = ATP-based viability of Huh7 replicon cells – cell-based, CellTiter-Glo luminescence, basal, 48 h, cytotoxicity control for HCV replication inhibitor project, primary screen (AID 1143); conditions: higher = more signal, called active from +8 up or from −8 down;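 further: Huh7 hepatoma cells carrying a hepatitis C replication reporter with no stimulus; test concentration not given here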
# [3] = basal CRE-LacZ reporter activity in PC12 – cell-based, unstimulated, primary screen (AID 1145); conditions: no forskolin, luminescence, 4.5 h, higher = more signal, called active from +8 up or from −8 down
# [4] = forskolin-driven CRE-LacZ activity in PC12 – cell-based, CRE-LacZ reporter, forskolin-stimulated, primary screen (AID 1146); conditions: luminescence, 4.5 h, higher = more signal, called active from +8 up or from −8 down;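 further: PC12 cells with 6xCRE LacZ reporter stimulated by forskolin 10 µM; beta-galactosidase reporter signal reflecting CREB driven transcription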
# [5] = molecular target: Streptavidin (Streptomyces avidinii) (UniProt P22629); experiment: compounds binding control protein streptavidin – biophysical, small-molecule microarray, 635/667 nm fluorescence, artefact control for SMM compound annotation, primary screen (AID 1147); conditions: higher = more signal;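 further: signal reflects streptavidin binding to arrayed compounds as a control protein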
# [6] = probe aInhba binding on compound microarray – biochemical, small-molecule microarray, 635/667 nm fluorescence, primary screen (AID 1148); conditions: higher = more signal;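 further: score merges 667nm spot fluorescence with signal-to-noise for antibody binding to printed compounds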
# Torsin-1A (Homo sapiens) [7] = molecular target: Torsin-1A (Homo sapiens) (UniProt O14656); experiment: TOR1A wild-type binding on microarray – cell lysate, small-molecule microarray, lysate, 635/667 nm, primary screen (AID 1149); conditions: COS7 hTOR1A-WT lysate, 635 nm fluorescence, higher = more signal
# Torsin-1A (Homo sapiens) [8] = molecular target: Torsin-1A (Homo sapiens) (UniProt O14656); experiment: torsin A mutant lysate binding on microarrays – cell lysate, small-molecule microarray, COS7 lysate, 635/667 nm fluorescence, primary screen (AID 1150); conditions: COS7 hTOR1A mutant lysate, 635 nm fluorescence, higher = more signal;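 further: score pools 667 nm emission and signal to noise measuring lysate protein binding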
# [9] = system: Sonic hedgehog protein (Shh); experiment: Sonic hedgehog microarray binding compounds – biochemical, small-molecule microarray, 635/667 nm fluorescence, primary screen (AID 1151); conditions: 635 nm fluorescence, higher = more signal;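 further: Shh protein binding to compounds spotted on small-molecule microarray slides; score combines spot fluorescence intensity with signal-to-noise across triplicate slides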
# [10] = optical density shifts of acrAB sulA E. coli – strain DRC41, OD650, 48 h, E. coli filamentation inducer project, primary screen (AID 1152); conditions: higher = more signal, called active from +8 up or from −8 down;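 further: E. coli MC1000 strain DRC41 lacking acrAB efflux pump and sulA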
# [11] = probe aLefty1 binding on compound microarray – biochemical, small-molecule microarray, 635/667 nm fluorescence, primary screen (AID 1153); conditions: higher = more signal;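 further: score merges spot fluorescence with signal-to-noise ratio from the scanned slide images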
# [12] = plasmodial surface anion channel blockers, osmotic lysis – cell-based, P. falciparum Indochina, OD700, 1 h, primary screen (AID 1154); conditions: P. falciparum Indochina infected RBC osmotic lysis, higher = more signal, called active from +8 up or from −8 down
# [13] = plasmodial surface anion channel blockers, osmotic lysis – cell-based, P. falciparum Indochina, OD700, 2 h, primary screen (AID 1155);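 further: lysis reports solute entry through the parasite surface anion channel PSAC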; conditions: P. falciparum Indochina infected erythrocytes, higher = more signal, called active from +8 up or from −8 down
# [14] = changes in parasitized red cell lysis, either direction – P. falciparum Indochina, OD700, 3 h, PSAC antagonist project, primary screen (AID 1156); conditions: P. falciparum-infected erythrocytes, osmotic lysis, higher = more signal, called active from +8 up or from −8 down
# [15] = plasmodial surface anion channel blockers, osmotic lysis – cell-based, P. falciparum Indochina, OD700, 18 h, primary screen (AID 1157); conditions: P. falciparum Indochina infected erythrocytes, osmotic lysis OD700, 18 h; higher = more signal, called active from +8 up or from −8 down
# [16] = S6 kinase pathway phospho-S6 level changes – cell-based, A549, cytoblot, luminescence, serum-stimulated, primary screen (AID 1158); conditions: 5 h, higher = more signal;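 further: serum-stimulated A549 lung adenocarcinoma cells; signal is phosphorylated S6 detected by cytoblot immunostaining with HRP secondary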
# [17] = molecular target: NADPH oxidase 2 (Homo sapiens) (UniProt P04839); experiment: compounds shifting NOX2 Amplex Red fluorescence – cell-based, HEK293-NOX2, PMA-stimulated, NOX inhibitor project, primary screen (AID 1159); conditions: 45 min, higher = more signal, called active from +8 up or from −8 down; further: test concentration not given here
# [18] = molecular target: NADPH oxidase 4 (Homo sapiens) (UniProt Q9NPH5); experiment: compounds shifting NOX4 Amplex Red fluorescence – cell-based, HEK293-NOX4, tetracycline-induced, NOX inhibitor project, primary screen (AID 1160); conditions: HEK293-NOX4, Amplex Red H2O2 fluorescence, 45 min; higher = more signal, called active from +8 up or from −8 down
# [19] = molecular target: NADPH oxidase 5 (Homo sapiens) (UniProt Q96PH1); experiment: compounds shifting NOX5 Amplex Red fluorescence – cell-based, HEK293-NOX5, NOX inhibitor project, primary screen (AID 1161); conditions: HEK293-NOX5, ionomycin, 45 min, higher = more signal
# Chain of NADPH oxidase 5 (Homo sapiens) (Q96PH1 whole entry, looked up): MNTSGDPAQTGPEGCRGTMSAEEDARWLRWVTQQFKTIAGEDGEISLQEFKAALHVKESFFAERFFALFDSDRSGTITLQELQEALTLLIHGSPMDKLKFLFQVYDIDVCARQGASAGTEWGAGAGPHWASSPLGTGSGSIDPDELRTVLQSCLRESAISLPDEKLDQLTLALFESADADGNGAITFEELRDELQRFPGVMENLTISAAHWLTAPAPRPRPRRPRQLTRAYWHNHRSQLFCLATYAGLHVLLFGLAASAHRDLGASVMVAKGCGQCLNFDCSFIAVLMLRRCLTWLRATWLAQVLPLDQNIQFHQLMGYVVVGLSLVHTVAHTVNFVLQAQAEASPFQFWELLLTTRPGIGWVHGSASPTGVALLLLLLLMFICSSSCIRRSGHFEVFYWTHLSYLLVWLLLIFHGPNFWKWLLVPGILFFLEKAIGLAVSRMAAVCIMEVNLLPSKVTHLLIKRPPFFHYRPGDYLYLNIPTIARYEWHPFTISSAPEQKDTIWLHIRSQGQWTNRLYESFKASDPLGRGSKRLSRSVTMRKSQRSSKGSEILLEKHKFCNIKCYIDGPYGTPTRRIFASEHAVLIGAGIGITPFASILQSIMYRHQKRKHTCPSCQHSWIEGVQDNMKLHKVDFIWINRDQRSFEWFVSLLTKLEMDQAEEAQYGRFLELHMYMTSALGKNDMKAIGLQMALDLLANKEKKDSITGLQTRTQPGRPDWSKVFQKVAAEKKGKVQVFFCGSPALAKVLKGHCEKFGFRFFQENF
# Chain of NADPH oxidase 4 (Homo sapiens) (Q9NPH5 whole entry, looked up): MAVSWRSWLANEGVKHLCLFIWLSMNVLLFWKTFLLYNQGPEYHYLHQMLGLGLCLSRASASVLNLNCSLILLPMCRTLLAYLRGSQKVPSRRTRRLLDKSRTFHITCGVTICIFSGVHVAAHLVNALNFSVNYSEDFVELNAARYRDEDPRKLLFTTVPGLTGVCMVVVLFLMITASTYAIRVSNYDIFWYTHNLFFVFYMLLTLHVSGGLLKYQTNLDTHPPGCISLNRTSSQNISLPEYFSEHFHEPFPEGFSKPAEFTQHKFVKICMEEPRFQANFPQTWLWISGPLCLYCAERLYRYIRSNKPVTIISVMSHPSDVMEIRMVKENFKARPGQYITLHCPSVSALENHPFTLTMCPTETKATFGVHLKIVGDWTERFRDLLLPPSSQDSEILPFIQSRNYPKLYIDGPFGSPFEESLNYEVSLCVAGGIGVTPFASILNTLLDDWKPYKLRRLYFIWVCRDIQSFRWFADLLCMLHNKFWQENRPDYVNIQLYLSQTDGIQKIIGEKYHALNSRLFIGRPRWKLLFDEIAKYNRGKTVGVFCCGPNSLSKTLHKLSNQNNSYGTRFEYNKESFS
# Chain of Torsin-1A (Homo sapiens) (O14656 whole entry, looked up): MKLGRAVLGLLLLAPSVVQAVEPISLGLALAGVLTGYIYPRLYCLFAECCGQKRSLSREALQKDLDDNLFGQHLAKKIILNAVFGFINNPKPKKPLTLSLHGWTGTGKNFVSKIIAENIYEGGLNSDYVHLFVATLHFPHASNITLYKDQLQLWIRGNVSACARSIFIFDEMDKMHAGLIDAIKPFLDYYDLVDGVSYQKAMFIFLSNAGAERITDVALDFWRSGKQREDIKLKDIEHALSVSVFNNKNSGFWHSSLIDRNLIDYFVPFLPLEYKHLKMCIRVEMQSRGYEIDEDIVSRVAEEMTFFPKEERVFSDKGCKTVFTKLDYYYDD
# Chain of NADPH oxidase 2 (Homo sapiens) (P04839 whole entry, looked up): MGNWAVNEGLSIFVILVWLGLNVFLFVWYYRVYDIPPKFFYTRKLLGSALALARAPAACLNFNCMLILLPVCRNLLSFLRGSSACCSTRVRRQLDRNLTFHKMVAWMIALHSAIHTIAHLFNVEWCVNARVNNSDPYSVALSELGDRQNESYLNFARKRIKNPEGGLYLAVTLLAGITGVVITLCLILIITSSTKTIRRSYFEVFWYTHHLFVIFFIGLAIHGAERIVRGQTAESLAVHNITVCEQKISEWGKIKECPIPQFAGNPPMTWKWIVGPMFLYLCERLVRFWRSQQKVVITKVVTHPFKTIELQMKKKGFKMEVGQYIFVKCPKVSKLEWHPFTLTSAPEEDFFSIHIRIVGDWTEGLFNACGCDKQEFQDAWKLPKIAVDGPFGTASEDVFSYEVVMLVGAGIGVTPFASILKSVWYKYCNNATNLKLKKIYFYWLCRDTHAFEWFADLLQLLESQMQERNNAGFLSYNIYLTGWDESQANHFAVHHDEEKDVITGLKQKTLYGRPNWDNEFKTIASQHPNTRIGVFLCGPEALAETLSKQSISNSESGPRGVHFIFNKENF
# Chain of Streptavidin (Streptomyces avidinii) (P22629 whole entry, looked up): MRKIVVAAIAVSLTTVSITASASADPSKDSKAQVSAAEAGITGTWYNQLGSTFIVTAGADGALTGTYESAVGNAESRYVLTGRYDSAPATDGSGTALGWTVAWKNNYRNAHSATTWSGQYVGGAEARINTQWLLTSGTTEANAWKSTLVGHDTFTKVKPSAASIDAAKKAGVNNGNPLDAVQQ
Structure (SMILES),composite z-score [1],z-score [2],z-score [3],z-score [4],composite z-score [5],composite z-score [6],composite z-score (Torsin-1A (Homo sapiens) [7]),composite z-score (Torsin-1A (Homo sapiens) [8]),composite z-score [9],z-score [10],composite z-score [11],z-score [12],z-score [13],z-score [14],z-score [15],z-score [16],z-score [17],z-score [18],z-score [19]
CC(C)CN1C(=O)[C@@]2(Cc3ccccc31)c1ccccc1C(=O)N(C1CCCCC1)[C@H]2c1ccc(CO)cc1,-0.194,-2.02 (inactive),-0.152 (inactive),-0.876 (inactive),-1.12,-0.208,-0.475,-0.488,-0.264,1.83 (inactive),-0.101,0.838 (inactive),-0.528 (inactive),-0.0544 (inactive),-1.24 (inactive),2.22,-0.236 (inactive),-1.31 (inactive),0.441
COC(=O)C1=CC(c2ccc(CO)cc2)=CC(C2CC2)N(Cc2sc3ccccc3c2Cl)C=C1C(=O)OC (stereo not drawn),0.213,-5.35 (inactive),0.272 (inactive),-1.57 (inactive),2.25,0.23,0.454,1.45,0.313,-0.248 (inactive),0.385,13.7 (active),0.815 (inactive),-0.994 (inactive),-1.07 (inactive),0.983,-0.872 (inactive),-0.189 (inactive),-0.0786
COCCOC(=O)N1C(=O)[C@@]2(c3ccccc31)[C@H](C(=O)N1CCc3cc(OC)c(OC)cc3C1)[C@H]1C(=O)O[C@H](c3ccccc3)[C@H](c3ccccc3)N1[C@@H]2c1ccccc1OCCO,0.0374,-3.27 (inactive),-0.183 (inactive),-1.12 (inactive),0.686,0.0228,0.435,0.243,1.38,2.1 (inactive),0.391,8.34 (active),1.35 (inactive),1.38 (inactive),0.123 (inactive),2.25,2.12 (inactive),1.46 (inactive),0.00739
C=CCC(OC(C)=O)[C@@H]1[C@@H](N(Cc2ccc(-c3ccccc3)cc2)C(=O)c2ccc(C)cc2)c2cc(OCCCO)ccc2N1C(=O)c1ccc(-c2ccccc2)cc1 (stereo partly drawn),0.504,-1.62 (inactive),1.73 (inactive),-0.782 (inactive),0.0598,0.0884,-0.0824,0.119,0.0223,2.2 (inactive),-0.0583,0.267 (inactive),-0.576 (inactive),-1.07 (inactive),-0.888 (inactive),1.05,-0.366 (inactive),0.639 (inactive),1.05
CO[C@H]1COC(=O)[C@@H](OCc2ccccc2)C=C[C@H](C)[C@@H](OC)COC(=O)[C@H](OCc2ccccc2)C=C[C@@H]1C,-0.115,-2.26 (inactive),1.16 (inactive),-0.672 (inactive),-0.0864,-0.0695,0.593,0.128,0.537,-0.282 (inactive),-0.0966,-0.0125 (inactive),-0.952 (inactive),-1.35 (inactive),-1.68 (inactive),1.55,-0.174 (inactive),0.433 (inactive),0.467
CCN1C(C)=C(C(=O)OC)[C@@H](c2ccccc2)N2C(=O)[C@](O)(C(=O)OC)[C@@H](c3ccccc3)C(C(C)=O)=C12,0.223,-5.29 (inactive),0.106 (inactive),-1.04 (inactive),-0.0371,-0.177,0.142,0.355,1.75,-0.461 (inactive),-0.0111,2.31 (inactive),0.414 (inactive),0.291 (inactive),0.0714 (inactive),3.95,-0.211 (inactive),-0.585 (inactive),1.35
C=CCNC(=O)[C@H]1[C@@H]2C(=O)O[C@@H](c3ccccc3)[C@@H](c3ccccc3)N2[C@@H](c2ccccc2OCCO)[C@]12C(=O)N(C(=O)OCCOC)c1ccc(C#CCC(C(=O)OC)C(=O)OC)cc12,0.302,-3.84 (inactive),0.775 (inactive),0.105 (inactive),-0.204,0.225,0.825,0.946,1.81,2.88 (inactive),0.042,2.93 (inactive),-0.183 (inactive),0.824 (inactive),-2.13 (inactive),2.23,0.819 (inactive),0.0202 (inactive),0.521
COc1ccc([Si](C)(C)[C@H]2[C@H](CCO)O[C@@]3(C(=O)N(Cc4ccccc4)c4ccc(N5C(=O)c6cccc7cccc5c67)cc43)[C@@H]2C)cc1,-0.234,-5.81 (inactive),4.04 (inactive),-1.36 (inactive),-0.3,-0.0791,-0.144,0.0743,0.145,1.85 (inactive),-0.105,3.41 (inactive),2.34 (inactive),1.36 (inactive),1.65 (inactive),0.314,-1.35 (inactive),0.163 (inactive),0.513
COCCOC(=O)N1C(=O)[C@@]2(c3cc(C#CC4(O)CCCCCC4)ccc31)[C@H](C(=O)N1CCCCCCC1)[C@H]1C(=O)O[C@H](c3ccccc3)[C@H](c3ccccc3)N1[C@@H]2c1ccc(O)cc1,0.464,-4.34 (inactive),-0.211 (inactive),-1.68 (inactive),1.16,1.01,1.27,0.889,1.68,1.13 (inactive),2.25,0.908 (inactive),0.128 (inactive),-0.373 (inactive),-0.763 (inactive),1.49,1.5 (inactive),0.372 (inactive),2.35
CC(=O)NCCCC[C@@H]1NC(=O)[C@@H]2C[C@H](C(=O)NCCCCCNC(=O)CS)[C@H](c3ccc(O)cc3)N2C1=O,0.443,-1.62 (inactive),-0.134 (inactive),-1.45 (inactive),-0.654,-0.179,0.0918,0.324,1.49,3.01 (inactive),-0.0528,2.55 (inactive),-0.247 (inactive),-2.2 (inactive),-1.04 (inactive),1.68,0.391 (inactive),0.284 (inactive),0.531
C=C(CCCC)C(=O)CC[C@@H](OC(=O)c1cccnc1)c1cccc(OCCO)c1,0.38,-1.85 (inactive),17.7 (active),-0.315 (inactive),-0.0743,-0.0762,1.08,0.0906,1.17,0.381 (inactive),-0.0954,26.7 (active),13.1 (active),1.28 (inactive),1.14 (inactive),-0.712,0.849 (inactive),0.849 (inactive),-1.41
CO[C@]12C=C(Br)[C@@H](C[C@@H]1c1ccccc1)[C@@]1(CO1)C2=O,-0.002,-1.7 (inactive),-0.323 (inactive),2 (inactive),0.4,-0.0221,0.271,0.309,0.522,2.36 (inactive),0.166,-0.0452 (inactive),-0.698 (inactive),0.422 (inactive),-1.7 (inactive),0.716,0.575 (inactive),0.625 (inactive),0.339
C=CC[C@]1(C(=O)O)N=C(c2ccc(OCCCO)cc2)O[C@H]1c1ccccc1,-0.0903,-0.551 (inactive),1.38 (inactive),-1.04 (inactive),0.0596,-0.0471,-0.753,-0.0649,-0.712,1.14 (inactive),-0.0984,11.7 (active),0.66 (inactive),0.211 (inactive),0.198 (inactive),0.663,-0.343 (inactive),0.388 (inactive),1.22
O=[N+]([O-])c1ccc(C[n+]2ccc3ccc(O)cc3c2)o1,0.465,-0.893 (inactive),-0.815 (inactive),-1.3 (inactive),1.29,0.0857,0.244,1.07,0.841,0.653 (inactive),-0.283,1.08 (inactive),-0.678 (inactive),-0.859 (inactive),-1.53 (inactive),0.829,-0.94 (inactive),-1.09 (inactive),-0.424
C=CC[C@@]1(C(=O)N2CCOCC2)N=C(c2ccc(OCCCO)cc2)O[C@@H]1c1ccccc1,-0.0454,-1.33 (inactive),0.437 (inactive),-0.354 (inactive),-0.0392,-0.151,0.0827,1.2,-0.571,1.24 (inactive),-0.269,20.8 (active),4.03 (inactive),2.25 (inactive),1.11 (inactive),-0.115,-1.04 (inactive),0.471 (inactive),-1
C=CC[C@@]12N=C(c3ccc(OCCCO)cc3)O[C@@H]1c1ccccc1CN(Cc1ccccc1)C2=O,0.509,-4.89 (inactive),2.16 (inactive),-2.5 (inactive),-0.0929,0.174,0.376,0.294,1.91,0.786 (inactive),0.271,28.3 (active),24.9 (active),3.34 (inactive),2.29 (inactive),0.557,-1.33 (inactive),-0.765 (inactive),-1.71
C=CCN1C(=O)[C@@]2(O[C@@H](CCn3cc([C@H](O)c4ccccc4)nn3)[C@H]([Si](C)(C)c3ccc(OC)cc3)[C@H]2C)c2cc(N3CCOC3=O)ccc21,-0.0882,-6.15 (inactive),8.19 (active),-1.73 (inactive),-0.349,-0.157,0.0712,0.557,0.185,1.77 (inactive),-0.139,6.55 (inactive),0.569 (inactive),-0.0434 (inactive),-0.233 (inactive),1.67,-0.379 (inactive),1.18 (inactive),-1.67
